Drawing on PubChem BioAssay (NCATS), this text covers Potency for 39 molecules.

Molecules are shown by their SMILES. Records with an inconclusive call do not appear. Activity calls are given as the source filed them. Calls follow the shape of the dose curve; as a rule, active = well fitted inhibition curve with a large enough effect; inconclusive = small, poorly fitted or top-dose-only effect; inactive = flat fitted curve, though single readings scatter.
Potency is read from the fitted curve at half-maximal effect.

Chain of Tyrosyl-DNA phosphodiesterase 1 (Homo sapiens) (Q9NUW8 whole entry, looked up): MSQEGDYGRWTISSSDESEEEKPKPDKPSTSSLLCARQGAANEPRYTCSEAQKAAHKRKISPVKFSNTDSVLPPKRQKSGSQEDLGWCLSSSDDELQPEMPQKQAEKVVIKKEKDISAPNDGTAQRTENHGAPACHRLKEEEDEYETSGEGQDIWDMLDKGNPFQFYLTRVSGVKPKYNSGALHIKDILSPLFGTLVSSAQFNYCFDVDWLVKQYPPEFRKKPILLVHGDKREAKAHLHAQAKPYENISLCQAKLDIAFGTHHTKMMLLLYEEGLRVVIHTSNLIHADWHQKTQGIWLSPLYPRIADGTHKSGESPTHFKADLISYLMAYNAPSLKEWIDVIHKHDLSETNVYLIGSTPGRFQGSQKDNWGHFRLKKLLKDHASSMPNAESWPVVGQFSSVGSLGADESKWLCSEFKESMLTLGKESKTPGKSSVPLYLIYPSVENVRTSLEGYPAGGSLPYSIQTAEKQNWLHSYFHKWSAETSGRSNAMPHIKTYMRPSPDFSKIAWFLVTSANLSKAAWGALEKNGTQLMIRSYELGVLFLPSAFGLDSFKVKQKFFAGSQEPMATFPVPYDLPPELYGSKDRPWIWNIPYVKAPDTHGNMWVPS

For this experiment, the target named is Tyrosyl-DNA phosphodiesterase 1 (Homo sapiens) (UniProt Q9NUW8). The experiment is described as follows: Confirmation Assay for Inhibitors of Tyrosyl-DNA Phosphodiesterase (TDP1) (AID 489007). Also: nearly all actives have a fitted effect of over 40% in size. The conditions noted are these: recombinant human TDP1 enzymatic activity, dose-response. The procedure, abridged:
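AlphaScreen assay of tyrosine-FITC cleavage from a biotinylated DNA substrate (15 nM) by E. coli-expressed human Tdp1 (1 nM). Sequence: compound preincubation 15 min, reaction 5 min, bead detection 10 min, all at room temperature. No-enzyme wells give maximum signal.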
For `CCc1nnc(NC(=O)c2sc3nc4c(cc3c2N)CCCCCC4)s1`, the Potency was 112 µM (active). The value for `O=C(O)c1cc(-c2ccc(/C=C3\NC(=O)N(c4ccccc4)C3=O)o2)ccc1Cl` was 7.08 µM (active). The figure for `COC(=O)c1cc(NC(=O)c2ccc3c(c2)NC(=O)c2ccccc2S3)cc(C(=O)OC)c1` is 25.1 µM (active).

For `Cc1ccccc1NC(=O)CN1C(=O)S/C(=C\c2cccn2-c2cccc(C(=O)O)c2)C1=O`, the Potency was 14.1 µM (active). The figure for `CC(=O)c1ccc(S(=O)(=O)N2Cc3ccccc3CC2C(=O)O)cc1` (centres undefined) is 15.8 µM (active); for `NC(=O)c1oc2ccccc2c1NC(=O)c1nc2ccccc2s1` it is 15.8 µM (active).

Regarding `Cc1ccc(CNC(=O)CCS(=O)(=O)c2ccc(Br)cc2)cc1`, the Potency is 12.6 µM (active). The figure for `C=C1c2cccc(OC)c2O[C@H](C(=O)OCC)[C@@H]1CCCCCC` is 0.0251 µM (active); for `COc1ccc(S(=O)(=O)N2Cc3ccccc3CC2C(=O)O)cc1` (centres undefined) it is 12.6 µM (active). In the case of `O=C(NC1CC1)c1cc(-c2ccco2)nc2ccccc12`, the Potency was 3.55 µM (active). The figure for `CS(=O)(=O)C1=NSC2=NC(=O)/C(=C\c3cccn3-c3ccc(Cl)cc3)C(=N)N21` is 5.01 µM (active); for `CC(=O)Nc1ccc2c(COC(=O)CC3Sc4ccccc4NC3=O)cc(=O)oc2c1` (centres undefined) it is 15.8 µM (active). The figure for `Clc1ccc(N2N=C(c3cccs3)CC2c2ccco2)cc1` (centres undefined) is 11.2 µM (active).

Consider `O=C(CSc1nnc(SCc2ccccc2)s1)N/N=C/c1c[nH]c2ccccc12`, for which the Potency is 4.47 µM (active). The value for `Cc1ccc(NC(=O)CN2C(=O)S/C(=C\c3cccn3-c3cccc(C(=O)O)c3)C2=O)c(C)c1` was 15.8 µM (active); that for `O=C(O)C1C2C=CC3(O2)C1C(=O)N1c2ccccc2C2OCCC2C13` (centres undefined) was 35.5 µM (active). For the molecule `Cc1nc2ccc(C(=O)O)cc2c2c1CC(C)S2` (centres undefined), the Potency is 31.6 µM (active).

Consider `Cc1ccc(CN2C(=O)N/C(=C\c3ccc(-c4ccc(C(=O)O)cc4C)o3)C2=O)cc1`, for which the Potency was 7.94 µM (active). On to `Oc1ccc(/C=N/N2CCOCC2)c(O)c1O`, for which the Potency was 100 µM (active). The figure for `CN(C)c1nc(-c2ccccc2)c2cnn(Cc3ccccc3)c2n1` is 63.1 µM (active); for `COc1ccc(-n2cccc2/C=C2\C(=N)N3N=C(c4ccco4)SC3=NC2=O)cc1` it is 14.1 µM (active).

Take `N#CC(C#N)=Cc1cccn1-c1ccc(C(=O)O)cc1`: the Potency is 3.98 µM (active).

Regarding `Cc1ccc(S(=O)(=O)N2CC=C(C(=O)NCc3ccc(F)cc3)CC2)cc1`, the Potency is 28.2 µM (active). The figure for `COc1ccc(N2Cc3cccc(C(=O)N4CCN(C(=O)c5ccco5)CC4)c3C2=O)cc1` is 7.08 µM (active); for `O=C1C2C3C=CC(C3)C2C(=O)N1c1ncn[nH]1` (centres undefined) it is 31.6 µM (active). The value for `O=C(O)c1ccc(-c2ccc(/C=C3\NC(=O)N(Cc4ccc(Cl)cc4)C3=O)o2)cc1Cl` was 3.55 µM (active); that for `CCN(CC)C(=O)CC(c1ccc(OC)cc1)c1c(OC)cc(OC)c2c(-c3ccccc3)cc(=O)oc12` (centres undefined) was 2.24 µM (active); that for `O=C(O)C1CC=CCC1C(=O)Nc1ccccc1` (centres undefined) was 14.1 µM (active). The value for `O=C(O)/C=C/c1ccc([N+](=O)[O-])o1` was 50.1 µM (active). `Cn1nnnc1SCC(=O)Nc1ccccn1`: the Potency is 7.08 µM (active).

With `C=CCCN(Cc1ccccc1)S(=O)(=O)c1ccccc1Br`, the Potency was 56.2 µM (active). The figure for `Cc1nn(-c2ccccc2)c(C)c1S(=O)(=O)O` is 25.1 µM (active); for `O=C(CCc1n[nH]c(=O)[nH]c1=O)N/N=C/c1ccco1` it is 31.6 µM (active); for `S=c1[nH]nc(-c2cccnc2)n1/N=C/c1ccc(Br)s1` it is 63.1 µM (active).

`Cc1ccc(NC(=O)CN2C(=O)S/C(=C\c3ccc(-c4cccc(C(=O)O)c4C)o3)C2=O)cc1`: the Potency is 11.2 µM (active). The value for `CC1=N/C(=C/c2ccco2)C(=O)O1` was 3.55 µM (active); that for `N#C/C(=C\c1ccc(OCc2ccc(F)cc2)cc1)C(=O)Nc1cccc(C(=O)O)c1` was 14.1 µM (active). The value for `CCOC(=O)c1sc(NC(=O)C2CC=CCC2C(=O)O)nc1C` (centres undefined) was 39.8 µM (active); that for `CCCCCc1nnc(NC(=O)Cc2cccs2)s1` was 25.1 µM (active).
